Test results: the supplement of paper PMC9262897, “Low-cost anti-mycobacterial drug discovery using engineered E. coli” (Nature Communications, 2022)
Where a name gives a salt, the structure may show the parent alone. ± gives the standard deviation of the averaged measurements.

Legend:
Experiment in all cases: growth (OD600 after 10 h); higher = more growth (less inhibition)
[1] = test system: E. coli TESEC Alr+ wild-type control; settings: compound 0.1 mM; raw OD600 reference: median of DMSO wells 0.241, cell-free background 0.041
Experimental: (§1)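 TESEC Mtb Alr E. coli, or the Alr+ wild-type control, in 384-well plates with Prestwick library compounds at 0.1 mM and 1% DMSO, across arabinose induction levels of 1E3 to 1E7 nM. Growth is read as OD600 after 10 h at 37 °C in triplicate biological replicates.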

E. coli TESEC Mtb Alr [2] = settings: compound 0.1 mM
Experimental: as §1

E. coli TESEC Mtb Asd = settings: compound 0.1 mM
Experimental: (§2)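 TESEC E. coli strains in which the native enzyme is deleted and replaced by arabinose-inducible Mtb Asd, DapB, CysH or TrpD, each grown in its selective medium. Strains were screened against the Prestwick library at 0.1 mM and 1% DMSO in 384-well format at low and high arabinose induction. Growth is read as OD600 after 10 h in triplicate.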

E. coli TESEC Mtb DapB = settings: compound 0.1 mM
Experimental: as §2

[3] = test system: E. coli TESEC Alr+ wild-type control; settings: compound 0.1 mM; raw OD600 reference: median of DMSO wells 0.49, cell-free background 0.052
Experimental: (§3)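 TESEC Mtb Alr E. coli (ΔaraC ΔtolC ΔentC Δalr ΔdadX, arabinose-inducible Mtb Alr) or the Alr+ wild-type control strain, grown in defined M9-fructose medium without D-alanine in 96-well plates with Prestwick library compounds at 0.1 mM and 1% DMSO. Low Alr induction is 0.1 µM arabinose and high induction is 10 mM arabinose.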

E. coli TESEC Mtb Alr [4] = settings: compound 0.1 mM; remark: listed apart in the source
Experimental: as §3

[5] = arabinose 1000 nM, raw OD600 reference: median of DMSO wells 0.294, cell-free background 0.041
[6] = arabinose 10000 nM, raw OD600 reference: median of DMSO wells 0.264, cell-free background 0.041
[7] = arabinose 100000 nM, raw OD600 reference: median of DMSO wells 0.201, cell-free background 0.041
[8] = arabinose 1000000 nM, raw OD600 reference: median of DMSO wells 0.193, cell-free background 0.041
[9] = arabinose 10000000 nM, raw OD600 reference: median of DMSO wells 0.146, cell-free background 0.041
[10] = arabinose induction (level): High, raw OD600 reference: median of DMSO wells 0.331, cell-free background 0.041
[11] = arabinose induction (level): Low, raw OD600 reference: median of DMSO wells 0.417, cell-free background 0.041
[12] = arabinose induction (level): High, raw OD600 reference: median of DMSO wells […], cell-free background 0.041
[13] = arabinose induction (level): Low, raw OD600 reference: median of DMSO wells 0.227, cell-free background 0.041
[14] = arabinose 100 nM, raw OD600 reference: median of DMSO wells 0.413, cell-free background 0.052
[15] = arabinose 10000000 nM, raw OD600 reference: median of DMSO wells […], cell-free background 0.052

| SMILES | growth [1] | growth (E. coli TESEC Mtb Alr [2]; [5]) | growth (E. coli TESEC Mtb Alr [2]; [6]) | growth (E. coli TESEC Mtb Alr [2]; [7]) | growth (E. coli TESEC Mtb Alr [2]; [8]) | growth (E. coli TESEC Mtb Alr [2]; [9]) | growth (E. coli TESEC Mtb Asd; [10]) | growth (E. coli TESEC Mtb Asd; [11]) | growth (E. coli TESEC Mtb DapB; [12]) | growth (E. coli TESEC Mtb DapB; [13]) | growth [3] | growth (E. coli TESEC Mtb Alr [4]; [14]) | growth (E. coli TESEC Mtb Alr [4]; [15]) |
| --- | --- | --- | --- | --- | --- | --- | --- | --- | --- | --- | --- | --- | --- |
| CCCCN(CCCC)CCCOC(=O)c1ccc(N)cc1 [Butacaine] | 0.2003 ± 0.0014 | 0.284 ± 0.019 | 0.275 ± 0.01 | 0.181 ± 0.013 | 0.189 ± 0.0068 | 0.14 ± 0.0032 | 0.275 ± 0.029 | 0.445 ± 0.06 | 0.182 ± 0.0067 | 0.208 ± 0.016 | 0.474 ± 0.038 | 0.408 ± 0.013 | 0.337 ± 0.019 |
| Oc1ccc(OCc2ccccc2)cc1 [Monobenzone] | 0.176 ± 0.0053 | 0.213 ± 0.017 | 0.249 ± 0.011 | 0.169 ± 0.004 | 0.134 ± 0.0036 | 0.161 ± 0.0038 | 0.314 ± 0.099 | 0.325 ± 0.025 | 0.2 ± 0.0057 | 0.21 ± 0.017 | 0.477 ± 0.012 | 0.395 ± 0.019 | 0.304 ± 0.018 |
| O=C1CC2(CCCC2)CC(=O)N1CCCCN1CCN(c2ncccn2)CC1 [Buspirone hydrochloride] | 0.2005 ± 0.002 | 0.274 ± 0.0095 | 0.2798 ± 0.0023 | 0.184 ± 0.028 | 0.198 ± 0.011 | 0.134 ± 0.0058 | 0.337 ± 0.021 | 0.439 ± 0.046 | 0.1852 ± 0.0015 | 0.226 ± 0.035 | 0.454 ± 0.019 | 0.411 ± 0.0053 | 0.346 ± 0.011 |
| O=C1NCCN1CCN1CCC(c2cn(-c3ccc(F)cc3)c3ccc(Cl)cc23)CC1 [Sertindole] | 0.0429 ± 0.0029 | 0.04057 ± 0.00035 | 0.04073 ± 0.00025 | 0.0409 ± 0.0004 | 0.04 ± 0.0001 | 0.0443 ± 0.0027 | 0.0531 ± 0.0039 | 0.0504 ± 0.003 | 0.102 ± 0.09 | 0.0562 ± 0.012 | 0.0474 ± 0.001 | 0.167 ± 0.2 | 0.0524 ± 0.00098 |
| CCCSc1ccc2[nH]c(NC(=O)OC)nc2c1 [Albendazole] | 0.246 ± 0.025 | 0.274 ± 0.021 | 0.255 ± 0.0036 | 0.211 ± 0.031 | 0.1462 ± 0.00096 | 0.137 ± 0.0025 | 0.41 ± 0.017 | 0.409 ± 0.033 | 0.205 ± 0.0098 | 0.25 ± 0.025 | 0.48 ± 0.013 | 0.428 ± 0.01 | 0.419 ± 0.054 |
| CC(=O)SCC(Cc1ccccc1)C(=O)NCC(=O)OCc1ccccc1 (stereo not given) [Racecadotril] | 0.183 ± 0.0055 | 0.26 ± 0.016 | 0.241 ± 0.011 | 0.23 ± 0.022 | 0.132 ± 0.0014 | 0.189 ± 0.0054 | 0.28 ± 0.053 | 0.215 ± 0.013 | 0.172 ± 0.012 | 0.24 ± 0.023 | 0.502 ± 0.028 | 0.398 ± 0.0054 | 0.298 ± 0.0095 |
| CC(C)(C)c1ccc(C(O)CCCN2CCC(C(O)(c3ccccc3)c3ccccc3)CC2)cc1 (stereo not given) [Terfenadine] | 0.205 ± 0.0036 | 0.207 ± 0.14 | 0.296 ± 0.0092 | 0.181 ± 0.0044 | 0.136 ± 0.072 | 0.158 ± 0.0023 | 0.265 ± 0.054 | 0.421 ± 0.013 | 0.199 ± 0.013 | 0.239 ± 0.014 | 0.0576 ± 0.0093 | 0.0737 ± 0.031 | 0.0518 ± 0.00085 |
| NC(=O)N1c2ccccc2CC(=O)c2ccccc21 [Oxcarbazepine] | 0.236 ± 0.0086 | 0.269 ± 0.015 | 0.256 ± 0.0035 | 0.211 ± 0.03 | 0.171 ± 0.0024 | 0.146 ± 0.0084 | 0.225 ± 0.042 | 0.322 ± 0.043 | 0.189 ± 0.0098 | 0.201 ± 0.019 | 0.601 ± 0.13 | 0.403 ± 0.0086 | 0.321 ± 0.0074 |
| O=C1Cc2cc(CCN3CCN(c4nsc5ccccc45)CC3)c(Cl)cc2N1 [Ziprasidone  Hydrochloride] | 0.133 ± 0.0045 | 0.174 ± 0.008 | 0.249 ± 0.0058 | 0.195 ± 0.0098 | 0.179 ± 0.0086 | 0.201 ± 0.0095 | 0.418 ± 0.051 | 0.363 ± 0.035 | 0.222 ± 0.027 | 0.308 ± 0.076 | 0.427 ± 0.011 | 0.378 ± 0.0087 | 0.338 ± 0.013 |
| Cn1c(NCCN(CCO)CCCc2ccc([N+](=O)[O-])cc2)cc(=O)n(C)c1=O [Nifekalant] | 0.241 ± 0.011 | 0.301 ± 0.0034 | 0.248 ± 0.003 | 0.168 ± 0.0095 | 0.144 ± 0.0052 | 0.145 ± 0.002 | 0.179 ± 0.017 | 0.428 ± 0.057 | 0.2 ± 0.033 | 0.258 ± 0.013 | 0.534 ± 0.067 | 0.4 ± 0.015 | 0.298 ± 0.02 |
| CCCC(=O)Nc1ccc(OCC(O)CNC(C)C)c(C(C)=O)c1 (stereo not given) [Acebutolol hydrochloride] | 0.239 ± 0.008 | 0.305 ± 0.011 | 0.257 ± 0.0087 | 0.202 ± 0.014 | 0.174 ± 0.0073 | 0.1572 ± 0.0014 | 0.264 ± 0.04 | 0.413 ± 0.007 | 0.197 ± 0.025 | 0.265 ± 0.067 | 0.46 ± 0.044 | 0.411 ± 0.0058 | 0.354 ± 0.01 |
| CCOc1ccc2nc(S(N)(=O)=O)sc2c1 [Ethoxzolamide] | 0.2066 ± 0.0019 | 0.247 ± 0.0061 | 0.227 ± 0.0027 | 0.177 ± 0.024 | 0.134 ± 0.0057 | 0.122 ± 0.0034 | 0.283 ± 0.04 | 0.368 ± 0.045 | 0.172 ± 0.0065 | 0.187 ± 0.017 | 0.552 ± 0.11 | 0.426 ± 0.0093 | 0.214 ± 0.13 |
| CCCCCN(C)CCC(O)(P(=O)(O)O)P(=O)(O)O [Ibandronate sodium] | 0.245 ± 0.0075 | 0.287 ± 0.01 | 0.25 ± 0.0058 | 0.196 ± 0.011 | 0.182 ± 0.0036 | 0.131 ± 0.0067 | 0.364 ± 0.022 | 0.448 ± 0.015 | 0.206 ± 0.0027 | 0.232 ± 0.035 | 0.462 ± 0.035 | 0.422 ± 0.01 | 0.358 ± 0.014 |
| CCC[C@@H]1C[C@@H](C(=O)N[C@@H]([C@H]2O[C@H](SC)[C@H](O)[C@@H](O)[C@H]2O)[C@H](C)Cl)N(C)C1 [Clindamycin hydrochloride] | 0.0527 ± 0.0012 | 0.048 ± 0.0007 | 0.04127 ± 0.0004 | 0.0497 ± 0.00055 | 0.04133 ± 0.00032 | 0.0496 ± 0.00085 | 0.0699 ± 0.0019 | 0.0715 ± 0.0033 | 0.0755 ± 0.0023 | 0.0766 ± 0.0063 | 0.0771 ± 0.0023 | 0.15 ± 0.014 | 0.0594 ± 0.0027 |
| Nc1ccc(S(=O)(=O)Nc2ccc(Cl)nn2)cc1 [Sulfachloropyridazine] | 0.241 ± 0.0064 | 0.285 ± 0.029 | 0.174 ± 0.0032 | 0.231 ± 0.022 | 0.0969 ± 0.0044 | 0.165 ± 0.0072 | 0.392 ± 0.14 | 0.412 ± 0.042 | 0.193 ± 0.013 | 0.236 ± 0.03 | 0.425 ± 0.022 | 0.421 ± 0.005 | 0.28 ± 0.029 |
